About 83,000 compounds went through this panel and 20% of them were active in at least one assay; those are over-represented in the sample as a whole.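 Single-concentration screen, 48 h exposure, 96-well plates. Endpoint: percent growth. Below 10 = active.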 Active and inactive are the calls of the source.
What was measured:
Test in all cases: NCI-60 one-dose screen, 48 h (100 = growth as untreated, 0 = no growth, -100 = all killed)
Conditions in all cases: 10 µM unless noted
SR leukemia = test system: SR leukemia
RPMI-8226 leukemia = test system: RPMI-8226 leukemia
OVCAR-8 ovarian = test system: OVCAR-8 ovarian
OVCAR-5 ovarian = test system: OVCAR-5 ovarian
OVCAR-4 ovarian = test system: OVCAR-4 ovarian
SK-OV-3 ovarian = test system: SK-OV-3 ovarian
IGROV1 ovarian = test system: IGROV1 ovarian
OVCAR-3 ovarian = test system: OVCAR-3 ovarian
HS 578T breast = test system: HS 578T breast
NCI/ADR-RES ovarian = test system: NCI/ADR-RES ovarian
T-47D breast = test system: T-47D breast
BT-549 breast = test system: BT-549 breast
MDA-MB-435 melanoma = test system: MDA-MB-435 melanoma
SW-620 colon = test system: SW-620 colon
MCF7 breast = test system: MCF7 breast
HCT-116 colon = test system: HCT-116 colon
HCC-2998 colon = test system: HCC-2998 colon
KM12 colon = test system: KM12 colon

Measured: growth

CCn1c(Cc2ccccc2Nc2c(Cl)cccc2Cl)nnc1SCC(=O)Nc1cccc(OC)c1
inactive: SR leukemia 87.1% | RPMI-8226 leukemia 63.2% | OVCAR-8 ovarian 89.8% | OVCAR-5 ovarian 82.9% | OVCAR-4 ovarian 78.7% | SK-OV-3 ovarian 85.4% | IGROV1 ovarian 67% | OVCAR-3 ovarian 96% | HS 578T breast 72% | NCI/ADR-RES ovarian 86.1% | T-47D breast 58.9% | BT-549 breast 98.8% | MDA-MB-435 melanoma 93.4% | SW-620 colon 85.3% | MCF7 breast 84% | HCT-116 colon 66.5% | HCC-2998 colon 100% | KM12 colon 88%

COc1ccc2c(c1)OC1=C(C(=O)OC1)C2c1cc(OC)c2c(c1)OCCO2 (centres undefined)
inactive: SR leukemia 27.3% | RPMI-8226 leukemia 25% | OVCAR-8 ovarian 20.7% | OVCAR-5 ovarian 32.4% | OVCAR-4 ovarian 48% | IGROV1 ovarian 19.3% | HS 578T breast 29.6% | NCI/ADR-RES ovarian 13.9% | T-47D breast 60.2% | BT-549 breast 24.6% | SW-620 colon 24.6% | MCF7 breast 10.3% | HCC-2998 colon 23%
active: SK-OV-3 ovarian -2.33% | OVCAR-3 ovarian -30.4% | MDA-MB-435 melanoma -18.1% | HCT-116 colon 4.09% | KM12 colon 2.33%

O=C1C(Cl)=C(Nc2cccc3ccccc23)C(=O)c2ccccc21
inactive: SR leukemia 51% | RPMI-8226 leukemia 17.8% | OVCAR-8 ovarian 71.5% | OVCAR-5 ovarian 134% | OVCAR-4 ovarian 58.6% | SK-OV-3 ovarian 99.1% | IGROV1 ovarian 58.8% | OVCAR-3 ovarian 39% | HS 578T breast 87.9% | NCI/ADR-RES ovarian 81.2% | T-47D breast 34.3% | BT-549 breast 73.4% | MDA-MB-435 melanoma 55.9% | SW-620 colon 68.9% | MCF7 breast 44% | HCT-116 colon 47.7% | HCC-2998 colon 103% | KM12 colon 58.4%
